From PubChem BioAssay (NCATS)
Results filed as inconclusive are left out. The source made the active and inactive calls. Unless noted, the call rests on the fitted dose curve; in most records, active means well fitted curve in either direction with a large enough effect (not every such curve was filed as active); inconclusive means small, poorly fitted or top-dose-only effect, or another doubt; inactive means flat fitted curve, though single readings scatter.

Columns and labels:
[1] = molecular target: Lysosomal acid glucosylceramidase (Homo sapiens) (UniProt P04062); test: Glucocerebrosidase-p2 (AID 348; in the data active means potency below about 10 µM; further: potency means the concentration at half of the fitted maximal effect); conditions: purified GBA, blue fluorogenic substrate, 40 min
Procedure, shortened: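 Compounds titrated from 0.6 nM upwards against 0.2 nM enzyme in pH 5.9 citric acid/KH2PO4, taurocholate, tween-20; blue fluorogenic substrate 80 uM, 40 min room temperature, stopped and read Ex 365/Em 440 for AC50.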

[2] = molecular target: Cytochrome P450 1A2 (Homo sapiens) (UniProt P05177); test: p450-cyp1a2 (AID 410; calls by dose curve; further: potency means the concentration at half of the fitted maximal effect); conditions: recombinant CYP1A2, luciferin-ME demethylation, luminescence; series mostly up to 57 µM
Procedure, shortened: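 Luminescent readout of luciferin formed from Luciferin-ME by human CYP1A2; data normalized against complete inhibition by 57 uM furafylline. Enzyme 20nM, substrate 100uM at Km, 100mM KPO4 buffer, 60 min reaction at room temperature.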

[3] = NFAT Signaling Pathway (AID 444); conditions: Jurkat NFAT-bla M1, carbachol, beta-lactamase ratio, 5 h; at 7.69 µM (top of the series) unless noted;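 further: carbachol stimulus at about its EC50 of 1 µM final; on the % scale 0 is the no-effect control and ±100 the full control effect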
Procedure, shortened: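 Jurkat cells with NFAT-driven β-lactamase reporter and co-expressed M1 receptor, stimulated with carbachol (final 1 uM, ~EC50), compound titration, 5 h at 37 °C. CCF4 loaded 1 h at RT; 460/530 nm ratio gave %activity and AC50.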

[4] = Stat Signaling Pathway (AID 446); conditions: ME-180 SIE beta-lactamase reporter, IL-6 stimulated, 5 h; at 7.69 µM (top of the series) unless noted;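 further: ME-180 cervical cancer cells given 40 pM IL-6 alongside compound; SIE-controlled beta-lactamase reporter measured as 460/530 nm FRET emission ratio; on the % scale 0 is the no-effect control and ±100 the full control effect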
Procedure, shortened: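 ME-180 SIE-bla cells; overnight plating; cpd + IL-6 40 pM, 5 h, 37 C; LiveBLAzer 2.5 h RT; 460/530 nm emission ratio. Normalized to 300 pM IL-6 and 125 nM JAK inhibitor controls.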

[5] = molecular target: Glucocorticoid receptor (Homo sapiens) (UniProt P04150); test: GR-GFP Redistribution (AID 450;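 active means compounds whose dose series gives a full or clear partial fitted curve of increased nuclear translocation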; further: potency means the concentration at half of the fitted maximal effect); conditions: U2OS GR-GFP nuclear translocation, laser cytometry, 2 h
[6] = molecular target: Glucocorticoid receptor (Homo sapiens) (UniProt P04150); test: GR-EFC Redistribution (AID 451; calls by dose curve; further: potency means the concentration at half of the fitted maximal effect); conditions: CHO-K1 GR-EFC translocation, beta-gal luminescence, 2 h
Procedure, shortened: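 CHO-K1 cells expressing nuclear EA and GR-ED fragments of b-gal; compounds titrated up to 46 uM final, 2 h at 37 C. GR nuclear translocation read as complemented b-gal luminescence after 1 h RT detection.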

[7] = molecular target: Mitogen-activated protein kinase 10 (Mus musculus) (UniProt Q61831); test: JNK3 AlphaScreen Assay (AID 530); conditions: JNK3 lysate, c-Jun phosphorylation; series mostly up to 57.1 µM;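 further: kinase came from lysate of stimulated human HepG2 cells; signal reports phosphorylation of biotinylated GST-cJun 1-79 at Ser73 with 10 µM ATP; on the % scale 0 is the no-effect control and ±100 the full control effect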
Procedure, shortened: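 Pre-activated (IL-1β/TNFα) JNK3 in HepG2 lysates phosphorylates biotin-GST-cJun(1-79), 10 uM ATP; anti-phospho-cJun(Ser73) AlphaScreen read at room temperature, pH 7.6 Tris buffer. Compounds pre-incubated 15 min as titrations.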

[8] = molecular target: Cytochrome P450 3A4 (Homo sapiens) (UniProt P08684); test: qHTS Assay for Inhibitors and Substrates of Cytochrome P450 3A4 (AID 884; active means well fitted curve in the direction sought with a large enough effect; an effect the other way counts as inactive or inconclusive; further: potency means the concentration at half of the fitted maximal effect; nearly all actives have a fitted effect of over 50% in size); conditions: recombinant CYP3A4, Luciferin-PPXE luminescence; series mostly up to 57.1 µM
Procedure, shortened: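 20 nM human CYP3A4 with 25 uM Luciferin-PPXE (at KM) in 200 mM KPO4, preincubated 10 min with compound; NADPH regeneration started a 60 min RT reaction. Luciferin detected by luminescence, normalized to 57 uM ketoconazole as full inhibition.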

[9] = molecular target: Cytochrome P450 3A4 (Homo sapiens) (UniProt P08684); test: qHTS Assay for Activators of Cytochrome P450 3A4 (AID 885; active means well fitted curve in the direction sought with a large enough effect; an effect the other way counts as inactive or inconclusive; further: nearly all actives have a fitted effect of over 65% in size); conditions: recombinant CYP3A4, Luciferin-PPXE luminescence, 60 min; series mostly up to 57.1 µM
Procedure, shortened: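 20nM CYP3A4 + 25uM Luciferin-PPXE (=KM), 200mM KPO4; cpd 10 min RT; NADPH regen, 60 min RT; stop w/ detection buffer, 20 min; luminescence. Normalized to 57 uM ketoconazole.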

[10] = Confirmation and Secondary Assay for Modulators of Hemoglobin Beta Chain Splicing at IVS2 654 locus (AID 910; active means well fitted curve in the direction sought with a large enough effect; an effect the other way counts as inactive or inconclusive;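 further: HeLa cells stably carrying EGFP split by mutant beta-globin IVS2-654 intron; % of control where 0% means no effect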); conditions: HeLa EGFP-654 splicing reporter, GFP fluorescence, 48 h; series mostly up to 38.3 µM
Procedure, shortened: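 HeLa cells stably expressing EGFP interrupted by β-globin IVS2-654 intron, seeded overnight in Opti-MEM/2% FCS, then treated 2 days at 37 °C. Restored splicing read as total peak GFP intensity per well by laser scanning cytometry (488 nm excitation, 500–520 nm emission); 500 nM antisense PNA as control.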

[11] = Confirmation and Secondary Assay for Modulators of Hemoglobin Beta Chain Splicing at IVS2 705 locus (AID 930; active means well fitted curve in the direction sought with a large enough effect; an effect the other way counts as inactive or inconclusive;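 further: HeLa cells stably expressing the EGFP-705 splicing reporter; GFP fluorescence per well restored by corrected splicing of the IVS2-705 intron in EGFP; % of control where 0% means no effect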); conditions: HeLa EGFP-705 splicing reporter, GFP fluorescence, 48 h; series mostly up to 38.3 µM
Procedure, shortened: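 HeLa EGFP-705 reporter; 500 cells/well, o/n 37C 5% CO2; cpd 2 d; 488 ex/500-520 em laser scan; total peak GFP intensity/well. Ref: 500 nM […] antisense PNA.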

[12] = qHTS Assay for Lipid Storage Modulators (AID 1519; calls by dose curve); conditions: Drosophila S3 cells, BODIPY lipid droplet/cell ratio, laser cytometry, cells loaded with oleic acid; for activity change, negative = inhibition: at 57.5 µM (top of the series)
Procedure, shortened: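 Cells seeded at 5,000 per well were treated with compounds over a concentration series and loaded with oleic acid (400 uM, as added). Lipid droplet fluorescence (488 nm excitation, 500-530 nm channel) was read by laser-scanning cytometry and normalized to 20 uM Triacsin C.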

[13] = Primary qHTS for small molecule stabilizers of the endoplasmic reticulum resident proteome: Secreted ER Calcium Modulated Protein (SERCaMP) assay (AID 1508630; active means well fitted curve in the direction sought with a large enough effect; an effect the other way counts as inactive or inconclusive; further: on the % scale 0 is the no-effect control and ±100 the full control effect); conditions: SH-SY5Y GLuc-SERCaMP (Gaussia luciferase released on ER calcium loss) secretion, thapsigargin, luminescence; series mostly up to 38.4 µM
Procedure, shortened: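 GLuc-SERCaMP-expressing SH-SY5Y cells, pretreated 16 h with compound, are challenged with thapsigargin to empty ER calcium stores; after 4 h, coelenterazine is added directly to the medium and luminescence is imaged.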

[14] = AP1 Signaling Pathway (AID 357); conditions: ME-180 AP-1-bla reporter, EGF-induced, beta-lactamase ratio, 5 h; at 7.69 µM (top of the series) unless noted; further: on the % scale 0 is the no-effect control and ±100 the full control effect
Procedure, shortened: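 ME-180 cells with beta-lactamase reporter under AP-1 response element, stimulated with EC50 EGF; compounds tested in titration series, 5 h at 37 °C. CCF4 substrate added 2.5 h at room temperature; 460/530 nm emission ratio gave %activity and AC50.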

[15] = molecular target: 3',5'-cyclic-AMP phosphodiesterase 4B (Homo sapiens) (UniProt Q07343); test: qHTS Assay for Inhibitors of PDE-IV (AID 607; active means well fitted activation curve with a large enough effect in the main read-out, with a control signal flat, not every such curve was filed as active; further: % of control where 0% means no effect); conditions: HEK293 ACTOne CNG channel cells, membrane potential fluorescence; series mostly up to 22.9 µM
Procedure, shortened: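 ACTOne HEK293 cells carry a modified cAMP-gated CNG channel and express endogenous PDE4; plated 1000 cells/well, compounds up to 22.9 uM final. Membrane-potential dye fluorescence (ex 535/em 590) was read; parental cells received 10 uM forskolin + 100 uM RO 20-1724.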

[16] = qHTS Assay for Identification of Small Molecule Agonists for Hypoxia Response Element Signaling Pathway (AID 914; active means well fitted activation curve with a large enough effect in the signal ratio, with a control signal flat, not every such curve was filed as active; the % refers to the signal ratio; further: % of control where 0% means no effect); conditions: ME-180 (cervical carcinoma) HRE-bla reporter, beta-lactamase ratio, CoCl2, 17 h; activation: stronger effect = higher value
Procedure, shortened: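 Read-out: CCF4 FRET ratio of 460nm to 530nm emission (excitation 405nm) after 2.5 hours at room temperature, taken from HRE-bla ME-180 cells that had been exposed to compound and EC50 CoCl2 for 17 hours.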

[17] = molecular target: Cytochrome P450 2C9 (Homo sapiens) (UniProt P11712); test: qHTS Assay for Inhibitors and Substrates of Cytochrome P450 2C9 (AID 883; active means well fitted curve in the direction sought with a large enough effect; an effect the other way counts as inactive or inconclusive; further: on the % scale 0 is the no-effect control and ±100 the full control effect; nearly all actives have a fitted effect of over 60% in size); conditions: recombinant CYP2C9, luciferin-H luminescence, 60 min; series mostly up to 57.1 µM
Procedure, shortened: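 Human CYP2C9 (10nM) with Luciferin-H at 100uM (its KM) in 25mM KPO4; compound preincubated 10 min at 37C, then NADPH regeneration for 60 min at 37C. Luciferin read by luminescence after detection reagent; normalized to 57uM sulphaphenazole as full inhibition.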

[18] = measured here: cell count channel max response
[19] = measured here: lipid channel max response

Cytochrome P450 3A4 (Homo sapiens), sequence (P08684 whole entry, looked up): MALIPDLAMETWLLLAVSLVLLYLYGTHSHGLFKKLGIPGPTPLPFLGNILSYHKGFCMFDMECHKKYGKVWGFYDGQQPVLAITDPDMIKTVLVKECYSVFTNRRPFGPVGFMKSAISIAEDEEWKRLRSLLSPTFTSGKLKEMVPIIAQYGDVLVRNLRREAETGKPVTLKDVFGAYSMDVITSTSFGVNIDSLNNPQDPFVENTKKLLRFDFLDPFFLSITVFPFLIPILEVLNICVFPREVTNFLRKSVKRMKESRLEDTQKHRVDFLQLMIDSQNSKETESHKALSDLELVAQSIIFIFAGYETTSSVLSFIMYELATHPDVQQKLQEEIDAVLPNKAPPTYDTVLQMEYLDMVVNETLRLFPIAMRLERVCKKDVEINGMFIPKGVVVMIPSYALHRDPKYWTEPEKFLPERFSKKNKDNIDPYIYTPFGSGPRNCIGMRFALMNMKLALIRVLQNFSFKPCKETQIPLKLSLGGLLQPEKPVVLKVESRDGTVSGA
Lysosomal acid glucosylceramidase (Homo sapiens), sequence (P04062 whole entry, looked up): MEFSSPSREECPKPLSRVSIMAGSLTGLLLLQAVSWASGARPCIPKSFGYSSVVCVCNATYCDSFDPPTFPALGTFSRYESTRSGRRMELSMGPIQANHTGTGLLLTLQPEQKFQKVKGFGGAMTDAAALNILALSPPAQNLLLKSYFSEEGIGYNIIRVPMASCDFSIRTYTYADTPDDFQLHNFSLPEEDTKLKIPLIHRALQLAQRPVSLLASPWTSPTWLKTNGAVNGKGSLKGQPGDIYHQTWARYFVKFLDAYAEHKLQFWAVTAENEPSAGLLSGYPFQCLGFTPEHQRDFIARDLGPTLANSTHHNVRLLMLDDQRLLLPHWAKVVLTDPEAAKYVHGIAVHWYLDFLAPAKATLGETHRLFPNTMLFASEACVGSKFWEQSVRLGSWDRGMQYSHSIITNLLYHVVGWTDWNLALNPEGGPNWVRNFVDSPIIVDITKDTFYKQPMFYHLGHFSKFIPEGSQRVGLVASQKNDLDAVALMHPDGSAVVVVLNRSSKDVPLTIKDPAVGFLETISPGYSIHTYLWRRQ
3',5'-cyclic-AMP phosphodiesterase 4B (Homo sapiens), sequence (Q07343 whole entry, looked up): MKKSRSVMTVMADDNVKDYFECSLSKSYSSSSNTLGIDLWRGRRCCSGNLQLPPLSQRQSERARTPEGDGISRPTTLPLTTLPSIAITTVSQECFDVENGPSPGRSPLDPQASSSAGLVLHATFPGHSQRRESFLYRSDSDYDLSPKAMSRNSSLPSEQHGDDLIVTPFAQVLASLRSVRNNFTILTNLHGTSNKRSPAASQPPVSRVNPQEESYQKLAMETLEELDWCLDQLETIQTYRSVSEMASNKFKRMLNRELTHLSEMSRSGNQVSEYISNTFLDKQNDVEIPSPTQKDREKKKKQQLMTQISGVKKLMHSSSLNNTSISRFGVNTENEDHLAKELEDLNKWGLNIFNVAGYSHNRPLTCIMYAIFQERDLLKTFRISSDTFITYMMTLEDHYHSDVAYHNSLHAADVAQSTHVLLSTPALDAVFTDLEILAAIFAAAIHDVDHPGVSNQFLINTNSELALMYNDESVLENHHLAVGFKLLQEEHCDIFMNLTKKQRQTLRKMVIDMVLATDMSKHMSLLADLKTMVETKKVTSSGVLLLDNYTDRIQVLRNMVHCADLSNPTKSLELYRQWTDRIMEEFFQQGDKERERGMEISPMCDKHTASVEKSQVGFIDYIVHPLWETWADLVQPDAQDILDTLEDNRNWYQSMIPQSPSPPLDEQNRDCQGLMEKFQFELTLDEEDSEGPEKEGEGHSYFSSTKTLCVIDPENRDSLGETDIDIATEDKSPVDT
Glucocorticoid receptor (Homo sapiens), sequence (P04150 whole entry, looked up, the tested form may be a part): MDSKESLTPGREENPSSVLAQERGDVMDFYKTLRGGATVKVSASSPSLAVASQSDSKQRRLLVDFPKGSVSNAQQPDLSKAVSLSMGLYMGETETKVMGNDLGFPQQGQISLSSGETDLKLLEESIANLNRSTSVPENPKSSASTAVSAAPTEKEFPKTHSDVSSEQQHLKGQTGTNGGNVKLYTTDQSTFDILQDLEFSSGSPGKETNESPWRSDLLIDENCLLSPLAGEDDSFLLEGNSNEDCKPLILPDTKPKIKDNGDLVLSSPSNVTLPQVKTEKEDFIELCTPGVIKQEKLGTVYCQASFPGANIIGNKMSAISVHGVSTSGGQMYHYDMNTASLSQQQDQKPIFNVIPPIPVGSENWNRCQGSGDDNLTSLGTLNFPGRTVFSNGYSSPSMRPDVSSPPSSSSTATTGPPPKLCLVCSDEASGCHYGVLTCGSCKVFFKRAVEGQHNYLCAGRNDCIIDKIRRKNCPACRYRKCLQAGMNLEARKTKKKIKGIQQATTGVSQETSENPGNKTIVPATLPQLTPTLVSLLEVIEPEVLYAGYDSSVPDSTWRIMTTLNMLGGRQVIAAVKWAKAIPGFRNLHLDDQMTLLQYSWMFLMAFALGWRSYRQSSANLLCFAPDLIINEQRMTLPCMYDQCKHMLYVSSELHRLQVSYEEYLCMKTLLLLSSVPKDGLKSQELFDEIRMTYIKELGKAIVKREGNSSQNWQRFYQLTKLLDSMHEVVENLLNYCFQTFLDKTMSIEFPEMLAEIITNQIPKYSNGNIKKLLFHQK
Cytochrome P450 2C9 (Homo sapiens), sequence (P11712 whole entry, looked up): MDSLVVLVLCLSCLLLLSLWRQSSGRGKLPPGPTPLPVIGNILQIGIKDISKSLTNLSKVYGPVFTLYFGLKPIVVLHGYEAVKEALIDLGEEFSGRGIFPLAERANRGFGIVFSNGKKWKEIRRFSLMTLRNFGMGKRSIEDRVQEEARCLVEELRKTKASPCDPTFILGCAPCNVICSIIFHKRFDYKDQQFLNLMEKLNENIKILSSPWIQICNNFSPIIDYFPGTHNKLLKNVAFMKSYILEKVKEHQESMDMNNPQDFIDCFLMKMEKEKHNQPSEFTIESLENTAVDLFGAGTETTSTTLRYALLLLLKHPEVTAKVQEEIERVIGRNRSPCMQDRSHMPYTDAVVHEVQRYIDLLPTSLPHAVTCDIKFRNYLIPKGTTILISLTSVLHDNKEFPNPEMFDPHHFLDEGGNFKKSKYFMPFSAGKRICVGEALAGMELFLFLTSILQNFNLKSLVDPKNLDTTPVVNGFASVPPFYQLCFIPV
Cytochrome P450 1A2 (Homo sapiens), sequence (P05177 whole entry, looked up): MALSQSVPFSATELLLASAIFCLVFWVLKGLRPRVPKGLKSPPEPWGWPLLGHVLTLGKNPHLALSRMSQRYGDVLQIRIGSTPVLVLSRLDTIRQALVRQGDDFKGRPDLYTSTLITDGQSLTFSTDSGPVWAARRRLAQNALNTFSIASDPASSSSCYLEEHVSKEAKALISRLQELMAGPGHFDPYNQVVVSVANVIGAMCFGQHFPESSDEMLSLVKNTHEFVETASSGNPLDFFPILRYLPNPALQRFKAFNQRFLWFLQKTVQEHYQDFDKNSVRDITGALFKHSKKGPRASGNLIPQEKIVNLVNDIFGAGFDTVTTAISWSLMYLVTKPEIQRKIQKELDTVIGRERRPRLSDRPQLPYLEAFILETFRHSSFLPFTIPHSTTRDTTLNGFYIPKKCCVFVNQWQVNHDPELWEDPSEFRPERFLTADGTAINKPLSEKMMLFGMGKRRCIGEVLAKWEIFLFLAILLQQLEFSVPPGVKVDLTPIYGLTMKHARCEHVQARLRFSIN

Row | SMILES | Potency [1] | Potency [2] | activity change, negative = inhibition [3] | activity, negative = inhibition [4] | Potency [5] | Potency [6] | Potency [7] | Potency [8] | Potency [9] | Potency [10] | outcome [11] | activity change, negative = inhibition [12] | max response [12, 18] [%] | max response [12, 19] [%] | outcome [13] | activity change, negative = inhibition [14] | Potency [15] | activation [16] | Potency [17]
1 | c1cncc(CNc2nc(-c3ccc4c(c3)OCO4)nc3ccccc23)c1 | > 11.4 µM (inactive) | 0.1 µM (active) | -3.4% (inactive) | -7.26% (inactive) | > 46 µM (inactive) | > 46 µM (inactive) | inactive | 0.316 µM (active) | inactive | inactive | inactive | 6.87% (inactive) | 10.1 | 18 | inactive | – | – | – | –
2 | O=C(c1cccc(F)c1)N1CCC2(CC1)CN(c1ccccn1)C2 | > 11.4 µM (inactive) | – | – | -12.3% (inactive) | – | > 46 µM (inactive) | – | – | – | – | – | 6.42% (inactive) | 17.7 | 16 | inactive | 6.77% (inactive) | inactive | – | –
3 | COc1ccccc1CN1CCCC2(CCN(C(=O)c3cccc(F)c3)CC2)C1 | > 11.4 µM (inactive) | – | – | 1.24% (inactive) | – | – | inactive | – | – | – | – | 0.576% (inactive) | 3.85 | 7.25 | inactive | -7.36% (inactive) | inactive | – | –
4 | COc1ccccc1CN1CCCC2(CCN(S(=O)(=O)c3ccccc3)CC2)C1 | > 11.4 µM (inactive) | – | – | 1.94% (inactive) | – | > 46 µM (inactive) | inactive | – | – | – | – | 0.969% (inactive) | -4.49 | 1.25 | inactive | 0.799% (inactive) | inactive | -6.58% (inactive) | –
5 | COc1ccc(C(=O)N2CCC3(CC2)CCN(c2ccncc2)CC3)cc1 | > 11.4 µM (inactive) | – | – | 5.85% (inactive) | – | > 46 µM (inactive) | inactive | – | inactive | – | – | -1.55% (inactive) | 12.5 | 14 | inactive | 14.4% (inactive) | inactive | – | –
6 | CC(C)CN1CC2(CCN(S(=O)(=O)c3ccccc3)CC2)C1 | > 11.4 µM (inactive) | – | – | -2.48% (inactive) | – | > 46 µM (inactive) | inactive | – | – | – | – | -0.648% (inactive) | -17.9 | -14.3 | inactive | 6.33% (inactive) | inactive | 6.29% (inactive) | –
7 | O=S(=O)(c1ccccc1)N1CCC2(CC1)CN(c1ccncc1)C2 | > 11.4 µM (inactive) | – | – | 0.614% (inactive) | – | > 46 µM (inactive) | inactive | – | inactive | – | – | 2% (inactive) | 0.397 | -0.685 | inactive | 0.671% (inactive) | inactive | – | inactive
8 | Cn1cccc1C(=O)N1CCC2(CC1)CN(C(=O)Nc1cccc(F)c1)C2 | > 11.4 µM (inactive) | – | – | -4.36% (inactive) | – | > 46 µM (inactive) | inactive | – | – | – | – | 2.3% (inactive) | -3.47 | 0.81 | inactive | 5.05% (inactive) | inactive | – | –
